Results on 27 compounds are retold here after PubChem BioAssay (Tox21).

A short description of assay [1]: qHTS assay to identify small molecule agonists of the estrogen receptor alpha (ER-alpha) signaling pathway in the presence of an antagonist - cell viability counter screen (AID 1259386).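 Further: cells exposed to compounds for 22 h at 37 °C before the viability read; nearly all actives have a fitted effect of over 30% in size.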 Further: potency means the concentration at half of the fitted maximal effect. On activity change, negative = cytotoxicity: series mostly up to about 92 µM. The procedure, abridged: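 Using estrogen-depleted VM7Luc4E2 cells, the 15-concentration compound series was applied together with 10.0nM ICI-182,780 and incubated 22hr at 37C/5% CO2. Cell viability was then scored by CellTiter-Fluor.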

The target of assay [2] is Progesterone receptor (Homo sapiens) (UniProt P06401). Kind of assay: qHTS assay to identify small molecule agonists of the progesterone receptor (PR) signaling pathway (AID 1346784; calls by dose curve; further: nearly all actives have a fitted effect of over 30% in size; further: potency means the concentration at half of the fitted maximal effect). An outline of the steps:
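Using charcoal-stripped serum (2%) to limit endogenous steroids, PR-UAS-bla HEK 293T cells received compounds for 16 hr at 37C after 6 hr plating; beta-lactamase FRET fluorescence was recorded following 2 hr substrate loading at room temperature.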

Assay [3] shares this target. Kind of assay: qHTS assay to identify small molecule antagonists of the progesterone receptor (PR) signaling pathway (AID 1346795; active means well fitted inhibition curve with a large enough effect in the signal ratio in the repeat runs, not every such curve was filed as active; the % refers to the signal ratio; further: potency means the concentration at half of the fitted maximal effect). An outline of the steps:
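Inhibition of R5020-induced (1 nM final) beta-lactamase reporter signal in PR-UAS-bla HEK293T cells was scored by FRET fluorescence after overnight (16 hr) compound treatment.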

Assay [4] can be described thus: qHTS assay to identify small molecule antagonists of the progesterone receptor (PR) signaling pathway - cell viability counter screen (AID 1346798). Further: series mostly up to about 92 µM; nearly all actives have a fitted effect of over 50% in size. The procedure, abridged:
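ATP content as viability readout: CellTiter-Glo luminescence, 30 min room temperature, in PR-UAS-bla HEK293T cells after 16 hr compound/R5020 treatment at 37C and 5% CO2.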

Assay [5] is described as follows: qHTS assay to identify small molecule agonists of the progesterone receptor (PR) signaling pathway - cell viability counter screen (AID 1346799; calls by dose curve; further: nearly all actives have a fitted effect of over 45% in size). An outline of the steps: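 Cytotoxicity in PR-bla HEK293T cells: 16 h compound, 37C; CellTiter-Glo added post-FRET read; luminescence after 30 min RT.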
A short description of assay [6]: qHTS assay to identify small molecule antagonists of the TGF-beta/Smad signaling pathway - cell viability counter screen (AID 1346824). Further: nearly all actives have a fitted effect of over 50% in size. The procedure, abridged: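 Cytotoxicity counter-screen run in the same wells as the beta-lactamase Smad reporter read: CellTiter-Glo luminescence after 30 min at room temperature. HEK 293T SBE-bla cells had 5 hr compound exposure at 37 C with TGF-beta1 (0.25 ng/mL stock).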

The nature of assay [7]: qHTS assay to identify small molecule agonists of the TGF-beta/Smad signaling pathway - cell viability counter screen (AID 1346829). Further: top concentration of the series differs between compounds; nearly all actives have a fitted effect of over 45% in size. The procedure, abridged:
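Same-well cytotoxicity: CellTiter-Glo added after the 2 hr room-temperature beta-lactamase substrate step, luminescence measured 30 min later; cells had 5 hr of compound at 37 C.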

Assay [8] is described as follows: qHTS assay to identify small molecule agonists of the TGF-beta/Smad signaling pathway (AID 1346859; active means well fitted activation curve with a large enough effect in the signal ratio in the repeat runs, not every such curve was filed as active; the % refers to the signal ratio; further: series mostly up to about 77 µM). An outline of the steps:
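Stable Smad binding element-beta-lactamase HEK 293T cells; 5 hr compound exposure at 37 C under 5% CO2; 2 hr room-temperature substrate step; fluorescence excited at 405 nm, collected at 460 nm and 530 nm.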

In assay [9] the target is Thyrotropin-releasing hormone receptor (Homo sapiens) (UniProt P34981). Kind of assay: qHTS assay to identify small molecule antagonists of the thyrotropin-releasing hormone receptor (TRHR) signaling pathway (AID 1346877; active means well fitted inhibition curve with a large enough effect in the repeat runs, not every such curve was filed as active; further: series mostly up to about 51 µM). The procedure, abridged: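 Calcium signal in dye-loaded TRHR/HEK293 cells; compounds added 5 min before TRH (1 nM final); fluorescence monitored 3 min at 1 s steps.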
Thyrotropin-releasing hormone receptor (Homo sapiens), sequence (P34981 whole entry, looked up): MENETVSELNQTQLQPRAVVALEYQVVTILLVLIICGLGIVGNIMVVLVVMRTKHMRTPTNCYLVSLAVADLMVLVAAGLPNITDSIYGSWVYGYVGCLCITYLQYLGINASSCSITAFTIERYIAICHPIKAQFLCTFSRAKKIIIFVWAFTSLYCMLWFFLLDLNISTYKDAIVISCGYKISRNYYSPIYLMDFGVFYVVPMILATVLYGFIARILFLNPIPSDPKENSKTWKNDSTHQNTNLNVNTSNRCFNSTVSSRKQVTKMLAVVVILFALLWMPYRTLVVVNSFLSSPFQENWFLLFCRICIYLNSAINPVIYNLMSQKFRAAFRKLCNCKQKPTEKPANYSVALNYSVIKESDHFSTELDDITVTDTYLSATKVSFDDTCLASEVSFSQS

Assay [10] has the same target. Kind of assay: qHTS assay to identify small molecule agonists of the thyrotropin-releasing hormone receptor (TRHR) signaling pathway (AID 1346891; calls by dose curve;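 further: HEK293 cells expressing TRHR with calcium dye readout; series mostly up to about 58 µM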). An outline of the steps: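 In 1536-format, 1500 TRHR-Hek293 cells per well grew 18 h, took up calcium dye for 2 h at 37 °C, received compound, and were read kinetically; 15-point titrations, triplicates.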

A number with no mark means an inactive call. Inconclusive results are not listed. Activity calls are given as the source filed them. Unless noted, the call rests on the fitted dose curve; in most records, active means well fitted curve in the direction sought with a large enough effect in the repeat runs; inconclusive means weak or mixed curves; inactive means no such curve, though single readings can be large; an effect the other way counts as inactive or inconclusive.
On the % scale 0 is the no-effect control and ±100 the full control effect.

Progesterone receptor (Homo sapiens), sequence (P06401 whole entry, looked up): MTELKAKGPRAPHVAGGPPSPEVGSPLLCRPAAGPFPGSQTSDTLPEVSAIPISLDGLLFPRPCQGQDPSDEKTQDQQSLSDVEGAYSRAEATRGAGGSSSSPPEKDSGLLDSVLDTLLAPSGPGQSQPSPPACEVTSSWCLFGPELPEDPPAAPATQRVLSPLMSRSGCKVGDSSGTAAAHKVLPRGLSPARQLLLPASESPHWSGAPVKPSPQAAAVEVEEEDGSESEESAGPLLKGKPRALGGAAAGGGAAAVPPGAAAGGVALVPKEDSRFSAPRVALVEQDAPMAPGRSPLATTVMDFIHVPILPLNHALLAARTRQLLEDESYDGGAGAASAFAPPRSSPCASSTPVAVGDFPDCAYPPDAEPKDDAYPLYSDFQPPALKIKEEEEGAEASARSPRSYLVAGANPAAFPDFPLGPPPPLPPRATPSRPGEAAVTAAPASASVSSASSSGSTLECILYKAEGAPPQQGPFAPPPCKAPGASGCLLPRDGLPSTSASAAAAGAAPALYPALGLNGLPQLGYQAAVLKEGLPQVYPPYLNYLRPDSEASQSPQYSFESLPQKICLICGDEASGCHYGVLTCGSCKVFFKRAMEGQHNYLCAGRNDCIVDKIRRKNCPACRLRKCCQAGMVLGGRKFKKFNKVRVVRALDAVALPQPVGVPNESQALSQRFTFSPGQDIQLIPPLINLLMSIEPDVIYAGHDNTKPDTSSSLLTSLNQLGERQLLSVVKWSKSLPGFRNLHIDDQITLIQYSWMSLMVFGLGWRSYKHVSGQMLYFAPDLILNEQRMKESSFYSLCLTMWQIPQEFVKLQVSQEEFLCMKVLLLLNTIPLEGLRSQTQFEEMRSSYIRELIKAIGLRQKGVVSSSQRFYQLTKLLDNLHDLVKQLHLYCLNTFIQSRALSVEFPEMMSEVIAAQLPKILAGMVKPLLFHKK

Regarding `O=[N+]([O-])c1cc(Cl)ccc1Cl`, the Potency result in assay [1], in [2], in assay [3], in [4], in assay [5] and in [6] was “inactive” each time. In addition, the Potency entry in assay [7], in [9] and in assay [10] was “inactive” each time. The result in assay [8] was inactive.

Consider `ClCc1ccc(Cl)cc1Cl`, for which the Potency result in assay [1], in [2], in assay [3], in assay [4], in assay [5] and in [6] was “inactive” in each case. In addition, the Potency entry in [7] is “inactive”.

On to `Cc1cccc(OP(=O)(Oc2cccc(C)c2)Oc2cccc(C)c2)c1`, for which the Potency result in assay [1], in assay [2], in assay [4], in assay [5], in assay [6] and in [7] was “inactive” throughout. The Potency result in assay [9] and in assay [10] was “inactive” in each case. Also, the Potency in assay [3] was 43.3 µM (active). For the same compound, the compound was classed as inactive in assay [8].

Turning to `COP(N)(=S)OC`, the Potency result in assay [1], in [2], in assay [3], in assay [4], in assay [5] and in assay [6] was “inactive” in each case. In assay [7], the Potency result is “inactive”. Further, the compound was called inactive in assay [8].

Consider `c1ccc(Nc2ccc3ccccc3c2)cc1`, for which the Potency result in [1], in assay [2], in [4], in assay [5], in assay [6] and in assay [7] was “inactive” in each case. Besides, the Potency entry in assay [9] and in assay [10] was “inactive” each time. Moreover, the Potency in [3] was 17.2 µM (active). The compound was classed as inactive in assay [8].

Turning to `COc1ccc(OC)c(CC(C)N)c1` (stereo not given), the Potency result in assay [1], in assay [2], in assay [3], in [4], in [5] and in assay [6] was “inactive” in each case. Also, the Potency entry in assay [7], in assay [9] and in assay [10] was “inactive” in each case. The compound was called inactive in assay [8].

On to `C=COCCCl`, for which the Potency result in assay [1], in [2], in [3], in [4], in assay [5] and in assay [6] was “inactive” in each case. Also, the Potency result in assay [7], in assay [9] and in assay [10] was “inactive” throughout. In addition, the call in [8] was inactive.

Turning to `ClC1=C(Cl)[C@]2(Cl)[C@@H]3[C@@H]4C[C@@H]([C@H]5O[C@@H]45)[C@@H]3[C@@]1(Cl)C2(Cl)Cl`, the Potency result in assay [1] was “inactive”.

For the compound `CCCCOP(=O)(CCCC)OCCCC`, the Potency entry in assay [1], in [2], in assay [3], in assay [4], in assay [5] and in assay [6] was “inactive” throughout. Also, the Potency result in assay [7] was “inactive”.

Consider `N#Cc1ccc(O)cc1`, for which the Potency entry in assay [1], in assay [2], in assay [3], in assay [4], in assay [5] and in assay [6] was “inactive” each time. The Potency entry in assay [7], in assay [9] and in [10] was “inactive” in each case. In assay [8], the call was inactive.

For the compound `CCc1ccccc1C`, the Potency result in [1], in assay [2], in assay [3], in [4], in assay [5] and in assay [6] was “inactive” in each case. In addition, in assay [7], the Potency result is “inactive”. For the same compound, the compound was called inactive in assay [8].

Turning to `COP(=O)(CCC(=O)NCO)OC`, the Potency result in assay [1], in [2], in [3], in assay [4], in assay [5] and in assay [6] was “inactive” in each case. For the same compound, the Potency result in assay [7], in [9] and in assay [10] was “inactive” throughout. For the same compound, in [8], the compound was called inactive.

Consider `ClC1=C(Cl)[C@]2(Cl)[C@@H]3[C@@H](Cl)[C@H](Cl)C[C@@H]3[C@@]1(Cl)C2(Cl)Cl`, for which the Potency result in assay [1], in assay [2], in [3], in assay [4], in assay [5] and in assay [6] was “inactive” each time. Moreover, the Potency result in assay [7], in [9] and in assay [10] was “inactive” in each case.

In the case of `Oc1cccc(-c2ccccc2)c1`, the Potency entry in [1], in [2], in [4], in assay [6] and in assay [7] was “inactive” in each case. In assay [3], the Potency is 30.6 µM (active). For the same compound, the result in [8] was inactive.

Regarding `Clc1ccc(Oc2ccccc2)cc1`, the Potency result in assay [1], in [2], in assay [3], in assay [4], in [5] and in [6] was “inactive” in each case. Also, the Potency result in [7], in [9] and in [10] was “inactive” in each case.

In the case of `C=CCOC(N)=O`, the Potency entry in assay [1], in [2], in assay [3], in assay [4], in assay [5] and in [6] was “inactive” in each case. Besides, the Potency entry in [9] and in assay [10] was “inactive” in each case. Besides, the outcome in assay [8] was inactive.

Take `Nc1ccccc1C(=O)Oc1ccc2ccccc2c1`: the Potency entry in assay [1], in assay [2], in assay [4], in assay [6], in assay [7] and in assay [9] was “inactive” in each case. Further, in assay [10], the Potency entry was “inactive”. Also, the Potency in assay [3] was 30.6 µM (active). In assay [8], the result was inactive.

For the compound `Clc1ccc(-c2ccccc2)cc1`, the Potency result in assay [1], in [2], in assay [3], in assay [4], in assay [5] and in assay [6] was “inactive” each time. In addition, the Potency result in [7] and in assay [10] was “inactive” throughout. Further, in [8], the outcome was inactive.

Turning to `Brc1c(Br)c(Br)c(Oc2c(Br)c(Br)c(Br)c(Br)c2Br)c(Br)c1Br`, the activity change, negative = cytotoxicity in assay [1] was -0.0832% [at 19 µM]; in assay [4], -6.81% [at 18.9 µM]; in assay [5], -0.672% [at 19 µM]. Moreover, the activation in [2] is -1.27% [at 19 µM]; in assay [8] it was 4.57% [at 15.8 µM]; in assay [10] it was -0.444% [at 11.8 µM]. Also, in assay [3], the activity change, negative = inhibition was 0.347% [at 18.9 µM]. Also, the viability change, negative = cytotoxic in assay [6] is 12.3% [at 15.8 µM]. Also, the activity, negative = inhibition in [9] is 2.65% [at 10.5 µM].

`BrC(Br)Br`: the Potency entry in assay [1], in [3], in [4], in assay [6] and in assay [7] was “inactive” each time. The Potency in assay [2] was 7.7 µM (active). For the same compound, the call in assay [8] was inactive.

Regarding `CC(C)(C)OO`, the Potency entry in [1], in assay [2], in [3], in [4], in assay [5] and in assay [6] was “inactive” throughout. Moreover, the Potency result in assay [7] and in assay [10] was “inactive” each time.

`CC(Cl)CN(C)C` (stereo not given): the Potency entry in assay [1], in assay [2], in assay [3], in assay [4], in [5] and in [10] was “inactive” in each case. Further, the outcome in [8] was inactive.

Consider `Nc1ccc([N+](=O)[O-])cc1Cl`, for which the Potency in assay [1] and in assay [3] was 54.5 µM (active) each time. Moreover, the Potency result in [2], in assay [4], in assay [6] and in assay [7] was “inactive” in each case. In addition, the result in assay [8] was inactive.

In the case of `CCOC(=O)CC(=O)CCl`, the Potency entry in [1], in [2], in [3], in [4], in assay [5] and in assay [6] was “inactive” throughout. For the same compound, the result in assay [8] was inactive.

For the compound `COc1cc(N)c(Cl)cc1C(=O)NC1CN2CCC1CC2` (stereo not given), the Potency result in [1], in [2], in assay [3], in assay [4], in assay [5] and in assay [6] was “inactive” in each case. Besides, the Potency entry in assay [7], in [9] and in assay [10] was “inactive” in each case.

As to `CC(O)C#N` (stereo not given), the Potency result in assay [1], in assay [2], in [3], in assay [4], in [5] and in assay [6] was “inactive” throughout. For the same compound, the Potency entry in assay [7], in [9] and in assay [10] was “inactive” each time.

Take `CCOP(=S)(OCC)SCCS(=O)(=O)CC`: the Potency entry in assay [1], in [2], in [4], in [6], in [7] and in [9] was “inactive” in each case. Besides, in assay [10], the Potency result was “inactive”. Moreover, the Potency in assay [3] was 48.6 µM (active). For the same compound, the compound was called inactive in assay [8].
